In PubChem BioAssay (NCATS):
Where “and” joins values, the source holds several entries; their conditions need not be identical. Identical values can stand only once. Inconclusive results are not listed. Calls of active or inactive are those of the source. Calls come from the whole dose curve; as a rule, active = well fitted curve in the direction sought with a large enough effect; inconclusive = small, poorly fitted or top-dose-only effect, or another doubt; inactive = no such curve, though single readings can be large; an effect the other way counts as inactive or inconclusive.

What was measured:
[1] = qHTS for Activators of Parkin Expression: LOPAC Validation Assay (NLuc Reporter) (AID 720572;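 note: 0% = DMSO and 100% = positive control compound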)
Procedure, shortened: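 Parkin promoter-driven FLuc/NLuc neuronal reporter cells; 24 h plating, 7-pt dose response, 24 h at 37 C/5% CO2; FLuc then NanoLuc reagent, 10 min each, luminescence; DMSO/positive control normalized.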

[2] = qHTS for Activators of Parkin Expression: LOPAC Validation Assay (FLuc Reporter) (AID 720573;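 note: 0% = DMSO and 100% = positive control compounds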)
Procedure, shortened: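 A neuronal cell line harbouring FLuc and NLuc reporters behind the Parkin promoter was exposed to compounds for 24 h. Firefly luciferase signal, measured after 10 min with detection reagent, was scaled to DMSO and positive-control wells.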

[3] = biological target: T1, Hexokinase-4 (Homo sapiens) + Glucokinase regulatory protein (Homo sapiens) (UniProt P35557+Q14397); experiment: qHTS assay for inhibitors of recombinant human GCK-GKRP interaction: Diaphorase-coupled assay (AID 743205)
Procedure, shortened: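 Inhibitors of the GCK–GKRP complex relieve GKRP suppression of GCK, detected through a G6PDH–diaphorase cascade reducing resazurin. Human GST-GCK and FLAG-GKRP are used at 10 nM with 5 mM glucose and 0.4 mM ATP.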

[4] = biological target: T1, Hexokinase-4 (Homo sapiens) + Glucokinase regulatory protein (Homo sapiens); experiment: qHTS assay for inhibitors of recombinant human GCK-GKRP interaction: ADP-Glo assay (AID 743206);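 note: plate controls were DMSO plus enzyme for no effect and no enzyme for full effect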
Procedure, shortened: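 GST-GCK and FLAG-GKRP (15 nM each in the dispensed mix, with 2 uM S6P) react with 0.4 mM ATP and 5 mM glucose (final) in Hepes pH 7.6 for 60 min at room temperature. ADP is measured by ADP-Glo luminescence.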

[5] = biological target: T1, Hexokinase-4 (Homo sapiens) + Glucokinase regulatory protein (Homo sapiens); experiment: qHTS assay for inhibitors of recombinant human GCK-GKRP interaction: HTRF assay (AID 743207);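 note: 0% = DMSO with GCK present and -100% = DMSO wells lacking GCK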
Procedure, shortened: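 Steps: dispense GCK–GKRP complex (5 nM each, GST- and FLAG-tagged) with 2 uM S6P; pin in compounds; add XL665/Eu-cryptate-labelled antibodies; incubate 60 min at room temperature; read time-resolved FRET at 665 and 615 nm.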

[6] = qHTS Assay for Identifying Gametocytocidal Compounds (AID 743244); note: potency is the fitted concentration of half-maximal effect;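 for max response: % is set by controls: 0 for no effect and ±100 for the full control effect; actives lower the fluorescent signal which means gametocytes are killed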; conditions: P. falciparum 3D7 stage III-V gametocytes, alamarBlue, 72 h; max response: hits give low values
Procedure, shortened: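 Stage III–V gametocytes of P. falciparum 3D7 were seeded at 20,000 cells/well onto pre-dispensed compounds. After 72 h, 37 °C, 5% CO2, alamarBlue was added for another 24 h.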

T1 sequence (P35557 whole entry, looked up): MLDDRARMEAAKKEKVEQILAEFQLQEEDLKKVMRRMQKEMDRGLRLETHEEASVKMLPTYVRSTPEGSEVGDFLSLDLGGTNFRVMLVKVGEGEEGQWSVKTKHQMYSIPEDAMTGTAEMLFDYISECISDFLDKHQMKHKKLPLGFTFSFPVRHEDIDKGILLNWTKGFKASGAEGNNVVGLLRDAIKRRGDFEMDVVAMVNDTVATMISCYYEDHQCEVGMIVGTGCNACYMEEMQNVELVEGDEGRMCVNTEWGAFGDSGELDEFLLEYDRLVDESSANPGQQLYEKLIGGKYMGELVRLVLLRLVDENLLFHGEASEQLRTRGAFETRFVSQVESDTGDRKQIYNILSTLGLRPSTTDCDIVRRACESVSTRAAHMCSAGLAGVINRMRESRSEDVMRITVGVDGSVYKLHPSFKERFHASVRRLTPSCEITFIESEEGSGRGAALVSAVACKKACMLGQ
T1 sequence (Q14397 whole entry, looked up): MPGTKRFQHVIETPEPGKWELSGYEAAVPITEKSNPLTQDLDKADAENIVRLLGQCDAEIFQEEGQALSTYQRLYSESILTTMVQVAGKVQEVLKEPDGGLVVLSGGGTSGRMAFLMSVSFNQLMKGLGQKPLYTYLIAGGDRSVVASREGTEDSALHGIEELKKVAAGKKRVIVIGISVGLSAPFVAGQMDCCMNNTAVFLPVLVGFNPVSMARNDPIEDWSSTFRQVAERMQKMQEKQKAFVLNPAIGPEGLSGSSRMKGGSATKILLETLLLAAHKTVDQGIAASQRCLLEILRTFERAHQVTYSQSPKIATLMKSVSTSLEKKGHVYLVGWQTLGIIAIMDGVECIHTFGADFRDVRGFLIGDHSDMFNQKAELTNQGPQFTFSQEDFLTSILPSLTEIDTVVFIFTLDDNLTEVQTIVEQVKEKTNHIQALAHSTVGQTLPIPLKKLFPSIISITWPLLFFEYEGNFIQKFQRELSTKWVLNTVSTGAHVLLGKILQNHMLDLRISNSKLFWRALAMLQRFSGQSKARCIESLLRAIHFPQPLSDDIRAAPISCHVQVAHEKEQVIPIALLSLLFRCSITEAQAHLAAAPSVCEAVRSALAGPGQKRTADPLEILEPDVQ

NCC(O)c1cc(O)c(O)cc1F (configuration not stated)
inactive: Potency [1] | outcome [2] | Potency [3] | outcome [4] | outcome [5] | max response [6] 20.1%

O=[N+]([O-])/C=C/c1ccc2c(c1)OCO2
active: Potency [6] 1580 nM
inactive: Potency [1] | outcome [2] | Potency [3] | outcome [4] | outcome [5]

N=C(N)c1ccc(CS(=O)(=O)F)cc1
inactive: Potency [1] | outcome [2] | Potency [3] | outcome [4] | outcome [5] | max response [6] 2.02%

C[N+]1(C)CCc2cc3c(cc2[C@H]1[C@@H]1OC(=O)c2c1ccc1c2OCO1)OCO3
inactive: Potency [1] | outcome [2] | Potency [3] | outcome [4] | outcome [5] | max response [6] 19.2%

CCCN(CCC)[C@@H]1CCc2cccc(O)c2C1
inactive: Potency [1] | outcome [2] | Potency [3] | outcome [4] | outcome [5]

COc1ccc2c(c1)C13CCCCC1C(C2)N(C)CC3 (configuration not stated)
inactive: Potency [1] | outcome [2] | Potency [3] | outcome [4] | outcome [5] | max response [6] 9.94%

NCC(CP(=O)(O)O)c1ccc(Cl)cc1 (configuration not stated)
inactive: Potency [1] | outcome [2] | Potency [3] | outcome [4] | outcome [5] | max response [6] 18.6%

CN(N=O)c1cc(O)ccc1O
inactive: Potency [1] | outcome [2] | Potency [3] | outcome [4] | outcome [5]

NC(=O)c1cc(N2CC2)c([N+](=O)[O-])cc1[N+](=O)[O-]
inactive: Potency [1] | outcome [2] | Potency [3] | outcome [4] | outcome [5] | max response [6] 5.78%

CP(=O)(O)C1=CCNCC1
inactive: Potency [1] | outcome [2] | Potency [3] | outcome [4] | outcome [5] | max response [6] 6.19%

NC(=O)c1ccc(OCC(O)CN2CC=C(c3ccc(F)cc3)CC2)cc1 (configuration not stated)
inactive: Potency [1] | outcome [2] | Potency [3] | outcome [4] | outcome [5] | max response [6] 10.4%

NNC(=O)c1ccc(O)cc1
inactive: Potency [1] | outcome [2] | Potency [3] | outcome [4] | outcome [5] | max response [6] 7.91%

COc1ccc2c(c1)c(CCN1CCOCC1)c(C)n2C(=O)c1cccc(Cl)c1Cl
inactive: Potency [1] | outcome [2] | Potency [3] | outcome [4] | outcome [5] | max response [6] 23.8%

NCCc1c[nH]c2ccc(C(N)=O)cc12
inactive: Potency [1] | outcome [2] | Potency [3] | outcome [4] | outcome [5] | max response [6] 47.6%

Ic1ccccc1CNC1C2CCN(CC2)C1C(c1ccccc1)c1ccccc1 (configuration not stated)
active: Potency [6] 1780 nM
inactive: Potency [1] | outcome [2] | Potency [3] | outcome [4] | outcome [5]

CCCN1CCc2cc(O)cc3c2[C@H]1Cc1ccc(O)c(O)c1-3
inactive: Potency [1] | outcome [2] | Potency [3] | outcome [4] | outcome [5]
active: Potency [6] 2510 nM

COc1ccc(OC)c(C(O)C(C)N)c1 (configuration not stated)
inactive: Potency [1] | outcome [2] | Potency [3] | outcome [4] | outcome [5] | max response [6] 11.7%

CCCN(CCC)C1CCc2cccc(O)c2C1 (configuration not stated)
inactive: Potency [1] | outcome [2] | Potency [3] | outcome [4] | outcome [5] | max response [6] 13.2%

C[C@@H]1O[C@@H](O[C@H]2C[C@@H](O)[C@]3(CO)[C@@H]4C(CC[C@]3(O)C2)[C@@]2(O)CC[C@H]([C@@H]3COC(=O)C3)[C@@]2(C)C[C@H]4O)[C@H](O)[C@H](O)[C@H]1O (some centres not stated)
inactive: Potency [1] | outcome [2] | Potency [3] | outcome [4] | outcome [5] | max response [6] 22.5%

CCCN1CCC[C@@H](c2cccc(O)c2)C1
inactive: Potency [1] | outcome [2] | Potency [3] | outcome [4] | outcome [5] | max response [6] 21.7%

CNc1ccc2oc(C[C@H]3O[C@@]4(CC[C@H]3C)O[C@H]([C@H](C)C(=O)c3ccc[nH]3)[C@H](C)C[C@H]4C)nc2c1C(=O)O
inactive: Potency [1] | outcome [2] | Potency [3] | outcome [4] | outcome [5]
active: Potency [6] 2350 nM

C=CCN1CC[C@]23c4c5ccc(O)c4O[C@@H]2/C(=N/N=C2\CC[C@@]4(O)C6Cc7ccc(O)c8c7[C@@]4(CCN6CC=C)[C@@H]2O8)CC[C@@]3(O)C1C5
active: Potency [6] 1000 nM
inactive: Potency [1] | outcome [2] | Potency [3] | outcome [4] | outcome [5]

CCCN(CCC)CCc1c[nH]c2ccc(C(N)=O)cc12
inactive: Potency [1] | outcome [2] | Potency [3] | outcome [4] | outcome [5] | max response [6] -3.58%

O=C1CC[C@@]2(O)C3Cc4ccc(O)c5c4C2(CCN3CC2CC2)[C@H]1O5 (some centres not stated)
inactive: Potency [1] | outcome [2] | Potency [3] | outcome [4] | outcome [5] | max response [6] 16.9%

c1ccc2cc(CC3=NCCN3)ccc2c1
inactive: Potency [1] | outcome [2] | Potency [3] | outcome [4] | outcome [5] | max response [6] 5.44%

CN1CCC(c2c[nH]c3ccc(O)cc23)CC1
inactive: Potency [1] | outcome [2] | Potency [3] | outcome [4] | outcome [5] | max response [6] 11.9%

C=CCN(C1=NCCN1)c1c(Cl)cccc1Cl
inactive: Potency [1] | outcome [2] | Potency [3] | outcome [4] | outcome [5] | max response [6] -1.3% and 35.7%

CCOC(=O)c1ncn2c1[C@@H]1CCCN1C(=O)c1cc(OC)ccc1-2
inactive: Potency [1] | outcome [2] | Potency [3] | outcome [4] | outcome [5] | max response [6] -1.18%

C[N+](C)(C)CC#CCOC(=O)Nc1cccc(Cl)c1
inactive: Potency [1] | outcome [2] | Potency [3] | outcome [4] | outcome [5] | max response [6] 12.7%
